# Results taken from PubChem BioAssay.
# Unmarked numbers belong to inactive results. How the calls were made is not given here.
# Target: Pantothenate synthetase (Mycobacterium tuberculosis (strain ATCC 25618 / H37Rv)) (UniProt P9WIL5)
# Assay: Coupled enzyme confirmation of inhibitors against recombinant Mtb PanC (AID 375);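 further: 0% = full reaction with vehicle and 100% = no enzyme background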
# Settings: coupled enzyme assay; at 10 µM, active compounds read high
# Pantothenate synthetase (Mycobacterium tuberculosis (strain ATCC 25618 / H37Rv)), sequence (P9WIL5 whole entry, looked up): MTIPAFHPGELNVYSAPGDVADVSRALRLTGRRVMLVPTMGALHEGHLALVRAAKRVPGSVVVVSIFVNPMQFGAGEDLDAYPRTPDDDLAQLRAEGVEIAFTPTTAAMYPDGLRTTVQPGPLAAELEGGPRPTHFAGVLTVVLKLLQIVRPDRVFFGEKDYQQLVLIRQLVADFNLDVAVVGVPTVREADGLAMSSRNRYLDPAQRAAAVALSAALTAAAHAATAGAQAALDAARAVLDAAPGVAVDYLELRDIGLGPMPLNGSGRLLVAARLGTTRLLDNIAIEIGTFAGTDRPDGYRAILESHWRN
row,SMILES,inhibition
1,CCOCCc1nnc(NC(=O)c2ccc(OC)c(OC)c2)s1,0%
2,COc1ccc(NC(=O)CC2CCCCC2)cc1OC,4%
3,CCC1CCc2c(sc3ncnc(N4CCOCC4)c23)C1 (stereo not given),0%
4,CC(C)c1ccc(S(=O)(=O)N2CCN(CCC(=O)Nc3ccc(N(C)C)cc3)CC2)cc1,5%
5,O=C1CC(c2cccnc2)c2cc3c(cc2N1)OCO3 (stereo not given),0%
6,O=C(CCCCCn1c(=S)[nH]c2cc3c(cc2c1=O)OCO3)N1CCN(Cc2ccccc2)CC1,1%
7,CCc1nc(N)c(C#N)c(-c2ccc(OC)c(OC)c2)c1C,2%
8,O=C(NCCSc1c[nH]c2ccccc12)c1ccco1,0%
9,COC(=O)c1oc2ccc(OC)cc2c1N,5%
10,NCc1ccc(S(N)(=O)=O)cc1,2%
11,Cc1oc(-c2ccccc2F)nc1CS(=O)(=O)CC(=O)N1CCCCCC1,1%
12,CCOC(=O)c1[nH]c2ccccc2c1NC(=O)CCN1CCN(C(=O)OCC)CC1,0%
13,Cc1cccc(OCC(=O)Nc2ccccc2N2CCN(C(=O)C(C)C)CC2)c1C,5%
14,O=C1c2ccccc2C(=O)N1CCC(=O)N1CCc2ccccc21,0%
15,COc1cccc(-c2noc(CCC(=O)NC3CCCCC3)n2)c1,1%
16,Cn1cc(C2NC(=O)c3c(sc4c3CCCC4)N2)c2ccccc21 (stereo not given),0%
17,NC1=NC(c2ccc(Cl)cc2)n2c(nc3ccccc32)N1 (stereo not given),0%
18,Cc1cc(NCC2CCCO2)n2c(nc3ccccc32)c1C#N (stereo not given),1%
19,CCc1nnc(NC(=O)OCc2ccccc2)s1,0%
20,CC1=C(C(=O)OC(C)C)C(c2cccc(F)c2)n2ncnc2N1 (stereo not given),2%

row,SMILES,inhibition
1,COC(=O)c1[nH]c2cccc(C)c2c1NC(=O)CN1CCCc2ccccc21,1%
2,CCCCCc1c(C)nc(Nc2nc(C)c3cc(OC)ccc3n2)[nH]c1=O,0%
3,O=C1C2CC=C(Cl)CC2C(=O)N1CNc1ccccn1 (stereo not given),0%
4,c1cncc(-c2nnc(-c3ccco3)o2)c1,4%
5,CCC(=O)N1CCCc2cc(S(=O)(=O)N3CCCc4ccccc43)ccc21,4%
6,CCOC(=O)CSC1=Nc2ccccc2C2=NC(CC(=O)NCc3cccs3)C(=O)N12 (stereo not given),4%
7,Cn1nc(C(=O)NC2CCCCCC2)ccc1=O,0%
8,CCN(CC(=O)Nc1c(C(=O)OC)[nH]c2ccccc12)c1ccc2c(c1)OCO2,5%
9,CCOc1cccc(C(=O)Nc2cccc(-c3nc4ncccc4o3)c2C)c1,10%
10,CCCc1nnc(NC(=O)CCC(=O)N2CCN(CCOc3ccc(C)cc3)CC2)s1,5%
11,Clc1ccc(Nc2ncnc3c2cnn3-c2ccccc2)cc1,6%
12,CCCCc1cc(=O)oc2c(CN3CCCC3)c(O)c(Cl)cc12,7%
13,CCN(Cc1cc2ccccc2[nH]c1=O)S(=O)(=O)c1ccccc1,0%
14,CCCn1c(NCc2cc(C)ccc2O)nc2ccccc21,0%
15,CCCCn1c(=O)[nH]c(=O)c2c1nc(COc1ccc(C#N)cc1)n2CCC,4%
16,Cc1coc(NC(=O)CSc2nc(-c3ccncc3)cc(C(F)(F)F)c2C#N)n1,0%
17,O=C(Cn1cnc2c(nnn2Cc2ccc(Cl)cc2)c1=O)NCC1CCCO1 (stereo not given),0%
18,Cn1c(=O)c2c(nc(CN3CCc4ccccc4C3)n2Cc2cccc(Cl)c2)n(C)c1=O,0%
19,COC(=O)c1ccc(NC(=O)C2CC(=O)N(c3cc(C)ccc3C)C2)cc1 (stereo not given),5%
20,CN(CCc1ccccn1)C(=O)CCNC(=O)Cn1cnc2ccccc2c1=O,1%
